# Data reported in PubChem BioAssay AID651725 (National Center for Advancing Translational Sciences (NCATS), 2012).
# Among all 360,000 compounds or so, about 2,000 (0.56%) were called active. Roughly 2% stayed inconclusive and do not appear here. The list comes from a sample in which actives are over-represented; it also holds similar structures and randomly drawn compounds. A number with no mark means an inactive call. Rule as the data show it: active = activity change below about -65%; inconclusive = mostly about -30% to -63%; inactive = weaker than that.
# Target: Homeobox protein SIX1 (Homo sapiens) + Protein phosphatase EYA2 (Homo sapiens) (UniProt Q15475+O00167)
# Experiment: qHTS Assay for Inhibitors of the Six1/Eya2 Interaction
# Conditions: AlphaScreen GST-Six1/His-Eya2 binding, biochemical; active compounds read low
# How it was run: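 AlphaScreen with GST-Six1 and His-Eya2 (5X mix: 250 nM and 500 nM), glutathione donor and nickel acceptor beads; buffer 50 mM Tris pH 8.0, 300 mM NaCl, 1 mM TCEP; 1 h at 37 C in the dark.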
# % is scaled to controls: 0 for no effect and ±100 for the full control effect.
# Homeobox protein SIX1 (Homo sapiens) + Protein phosphatase EYA2 (Homo sapiens), sequence (O00167 whole entry, looked up): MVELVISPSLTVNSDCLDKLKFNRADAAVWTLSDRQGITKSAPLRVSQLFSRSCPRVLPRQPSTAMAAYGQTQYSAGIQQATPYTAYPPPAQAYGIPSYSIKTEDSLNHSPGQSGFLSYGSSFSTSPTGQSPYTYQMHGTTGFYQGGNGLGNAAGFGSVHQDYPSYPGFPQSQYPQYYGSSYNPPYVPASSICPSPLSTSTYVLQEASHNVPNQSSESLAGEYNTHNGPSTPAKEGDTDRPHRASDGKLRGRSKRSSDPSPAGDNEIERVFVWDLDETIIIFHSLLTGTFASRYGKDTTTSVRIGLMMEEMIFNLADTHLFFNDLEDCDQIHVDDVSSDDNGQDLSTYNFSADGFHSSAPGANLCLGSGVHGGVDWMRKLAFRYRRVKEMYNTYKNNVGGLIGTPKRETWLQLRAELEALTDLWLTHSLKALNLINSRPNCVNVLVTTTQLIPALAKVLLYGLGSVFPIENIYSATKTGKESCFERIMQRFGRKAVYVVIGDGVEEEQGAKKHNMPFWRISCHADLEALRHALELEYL
# Homeobox protein SIX1 (Homo sapiens) + Protein phosphatase EYA2 (Homo sapiens), sequence (Q15475 whole entry, looked up): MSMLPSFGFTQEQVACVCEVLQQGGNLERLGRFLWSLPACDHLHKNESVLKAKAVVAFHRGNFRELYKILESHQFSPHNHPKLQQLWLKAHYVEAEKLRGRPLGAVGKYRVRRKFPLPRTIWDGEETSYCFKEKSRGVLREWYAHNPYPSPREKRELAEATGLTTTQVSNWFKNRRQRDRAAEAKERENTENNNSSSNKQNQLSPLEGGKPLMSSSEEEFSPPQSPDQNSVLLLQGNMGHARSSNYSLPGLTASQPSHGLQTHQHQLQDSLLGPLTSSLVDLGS
row,SMILES,activity change
1,Cc1ccc(-n2c(SCC(=O)NCCC3=CCCCC3)nc3n[nH]c(C)c3c2=N)cc1Cl,-17.6%
2,CC1CCCCC1NC(=O)COc1ccc(C#N)cc1 (centres undefined),-10.9%
3,COc1ccc(C(=O)C(OP(=O)(OC)OC)c2ccccc2OC)cc1 (centres undefined),2.49%
4,COc1ccc2c(c1)c(C(=O)N/N=C/c1cccs1)c(C)n2C,-4.11%
5,CC1CCN(S(=O)(=O)c2ccc3[nH]c(=O)ccc3c2)CC1,-0.516%
6,Oc1ccc2ccccc2c1N=Nc1nccs1,-81.4% (active)
7,CC1(C(=O)Nc2ccc3c(c2)OCCO3)CN(S(C)(=O)=O)CC(=O)N1Cc1cccc(F)c1 (centres undefined),6.88%
8,CCCc1nc2ccccc2n1C(C)C(=O)NC(C)(C)C (centres undefined),-4.69%
9,Cc1nc(CN(C)C(=O)CC2C(=O)NCCN2Cc2ccc(F)cc2)cs1 (centres undefined),6.54%
10,Cc1c(Cl)c([N+](=O)[O-])nn1CCCC(=O)NC(C)c1ccccc1 (centres undefined),7.3%
11,CCOC(=O)c1sc(/N=C/C2=C(O)CC(C)(C)CC2=O)c(C(=O)OCC)c1C,-0.173%
12,Cc1cc(NC(=O)CSc2ncc(C(F)(F)F)cc2Cl)no1,1.15%
13,O=C(Cc1ccc(Cl)cc1)c1ccccc1,4.47%
14,Cc1ccc(-c2cnc(C(O)c3cccc(C)c3C)[nH]2)cc1 (centres undefined),-9.73%
15,O=C(C(=O)N1CCC(c2ccccc2)CC1)c1ccccc1,-2.34%
16,Oc1c(C(c2ccccn2)N2CCOCC2)ccc2cccnc12 (centres undefined),-91.8% (active)
17,O=C(O)C1C2CC2CN1C(=O)c1ccc(Cl)cc1Cl (centres undefined),2.75%
18,COC(=O)[C@]12CCCCC=C1N(Cc1ccc(Cl)cc1Cl)C(=O)[C@H](CC(=O)NCc1cccc3ccccc13)C2,-10.1%
19,O=C(COc1cc(Cl)c(Cl)cc1Cl)NCCc1ccccn1,-7.95%
20,CC1CN(C(=O)c2cccc(NS(=O)(=O)c3ccc(Br)cc3)c2)CC(C)O1 (centres undefined),-2.46%
21,Nc1ncnc2c1ncn2[C@@H]1O[C@H](CNCc2cccn2-c2nccs2)[C@@H](O)[C@H]1O,0.147%
22,CNc1[nH]ncc1[N+](=O)[O-],-66.5% (active)

row,SMILES,activity change
1,CCN(CC(=O)NC1CCS(=O)(=O)C1)c1nc(-c2cccnc2)nc2ccccc12 (centres undefined),5.63%
2,Nc1nnnn1/N=C/c1cccs1,2.77%
3,Cc1c(N=Nc2ccc(N(C)C)cc2)c(=O)n(-c2ccccc2)n1C,-7.33%
4,O=C(/C=C/[C@H]1O[C@@H](n2cnc3c(NC(=O)c4ccccc4)ncnc32)[C@H](O)[C@@H]1O)NCc1ccccc1,-0.266%
5,Cn1c(CC(=O)Nc2ccccc2)nnc1SCC(=O)c1ccccc1,3.83%
6,Cc1nc(N=C(N)N)nc2c(C)cccc12,-72.7% (active)
7,CCOC(=O)c1ccc(N/C(=N/S(=O)(=O)c2ccccc2)c2ccccc2)cc1,-27.6%
8,CC1(C(=O)NCc2ccccc2)CN(S(C)(=O)=O)CC(=O)N1CC(F)(F)F (centres undefined),2.8%
9,COc1ccc(C(C(=O)Nc2c(C)cccc2C)N2CCN(c3ccc(C)cc3)CC2)cc1 (centres undefined),-4.54%
10,C/C(=N\Nc1cccc(C(=O)O)c1)c1ccc2c(c1)Nc1ccccc1S2,-18.9%
11,CC(=NNC(=O)c1ccc2nc[nH]c2c1)c1ccc(Br)cc1,0.936%
12,CCOc1ccc(N/C(N)=N/c2nc(C)c(C)c(=O)[nH]2)cc1,1.12%
13,O=C(CSc1cccc2cccnc12)N/N=C/c1cccnc1,-80.7% (active)
14,Cn1c(N)c(C(=O)COC(=O)COc2ccc(Cl)cc2)c(=O)n(C)c1=O,-10.5%
15,Nc1c(C(=O)c2cccs2)sc2nsc(SCCN3CCCCC3)c12,19.7%
16,O=[N+]([O-])c1ccc(C=Nc2ccc(Cl)cc2Cl)s1,-73.2% (active)
17,O=C1c2cccc3cccc(c23)C(=O)N1CCCCCc1n[nH]c(=S)o1,-80.1% (active)
18,Cc1nn(C)cc1C(=O)NNC(=S)Nc1ccc(Cl)cc1,0.473%
19,CC(C)(C)C(=O)CSc1nc2ccccc2o1,10%
20,O=C(NCCOc1ccccc1)c1ccccc1F,6.38%
21,CC(C)(C)NC(=O)C(CCc1ccccc1)n1c(=O)c(-c2ccccc2)nc2ccccc21 (centres undefined),7.94%
22,Cc1ccc(NC(=O)c2nc[nH]c2C(=O)N[C@@H](CCCCNC(=O)OC(C)(C)C)C(=O)OC(C)(C)C)cc1,-3.47%
